Results as given in PubChem BioAssay (EPA / NIEHS).
“And” between values parts separate entries of the source, which are not always exact repeats. Equal entries are not always repeated. Results filed as inconclusive are left out. Where a structure was tested more than once in an assay, its records may differ in their call. The source made the active and inactive calls. How the source made its calls, unless noted: active means hit-call score of the fitted dose curve at least 0.9, where 1 is the maximum; inconclusive means response in the unintended direction; inactive means score below 0.9.

How the values were obtained:
[1] = target: Oxysterols receptor LXR-alpha (Homo sapiens) (UniProt Q13133); assay: ATG_LXRa_TRANS: Attagene TRANS-FACTORIAL HepG2 Assay for human Liver X Receptor alpha (LXRa) (AID 2282980); conditions: HepG2 Attagene TRANS reporter, LXRa transactivation
Method in brief: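 HepG2 cells were transiently transfected with multiplexed reporter units driven by chimeric LXRa–GAL4 fusion proteins, then dosed for 24 h. Reporter mRNA was quantified by RT-PCR, fluorescent labelling and capillary electrophoresis; gain of signal fitted against DMSO baseline.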

[2] = target: Oxysterols receptor LXR-beta (Homo sapiens) (UniProt P55055); assay: ATG_LXRb_TRANS: Attagene TRANS-FACTORIAL HepG2 Assay for human Liver X Receptor beta (LXRb) (AID 2282981); conditions: HepG2 Attagene TRANS GAL4-LXRb reporter, mRNA
Method in brief: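 Multiplexed reporter assay, HepG2, 24 h dosing. Fluorescence of labelled RT-PCR products after capillary electrophoresis gives transcript level; positive fitting direction relative to DMSO.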

[3] = target: Hepatocyte nuclear factor 4-alpha (Homo sapiens) (UniProt P41235); assay: ATG_HNF4a_TRANS: Attagene TRANS-FACTORIAL HepG2 Assay for human Hepatocyte Nuclear Factor 4 alpha (HNF4a) (AID 2282982); conditions: HepG2 HNF4a transactivation reporter, mRNA readout
Method in brief: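 Endpoint reflects transcriptional activation of a GAL4-UAS reporter by an HNF4a-GAL4 chimera in transfected HepG2 cells, 24 h post-dosing. Fluorescence from RT-PCR products separated by capillary electrophoresis; DMSO baseline.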

[4] = ATG_M_06_TRANS: Attagene TRANS-FACTORIAL HepG2 Assay for M06 Transcription Factor (Internal Marker) (AID 2282983); conditions: HepG2 Attagene TRANS M06 internal marker reporter
Method in brief: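 In this multiplexed HepG2 system, compounds are incubated 24 h with cells carrying GAL4-UAS reporter units. Reporter RNA is amplified and resolved by capillary electrophoresis, and induction is scored against DMSO.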

[5] = ATG_M_32_TRANS: Attagene TRANS-FACTORIAL HepG2 Assay for M32 Transcription Factor (Internal Marker) (AID 2282984); conditions: HepG2 Attagene TRANS M32 internal marker reporter
Method in brief: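 Internal-marker readout from a multiplexed transcription reporter panel. HepG2 cells were transfected with GAL4-UAS reporter units, treated 24 hours, and reporter transcript levels determined by fluorescence after RT-PCR and capillary separation.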

[6] = target: Nuclear receptor subfamily 4 group A member 2 (Homo sapiens) (UniProt P43354); assay: ATG_NURR1_TRANS: Attagene TRANS-FACTORIAL HepG2 Assay for human Nuclear Receptor Related Protein 1 (NURR1) (AID 2282985); conditions: HepG2 Attagene TRANS reporter, mRNA readout
Method in brief: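 Endpoint: reporter mRNA increase relative to DMSO. HepG2 cells transfected with reporter units, treated 24 h; RNA processed by RT-PCR, labelling, HpaI digestion and capillary electrophoresis.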

[7] = target: Nuclear respiratory factor 1 (Homo sapiens) (UniProt Q16656); assay: ATG_NRF1_CIS: Attagene CIS-FACTORIAL HepG2 Assay for human Nuclear Respiratory Factor 1 (NRF1) Orphan Gene (AID 2282987; active means hit-call score of the fitted dose curve at least 0.9, where 1 is the maximum; inactive means score below 0.9); conditions: HepG2 NRF1 cis-element reporter, Attagene multiplex; actives raise or lower the signal
Method in brief: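 Human hepatoma HepG2 cells carrying transfected promoter-regulated reporter units were incubated with test chemicals for 24 h. Reporter transcripts were measured by RT-PCR plus capillary electrophoresis, and endpoints derived by bidirectional fitting with DMSO as baseline.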

[8] = ATG_NFI_CIS: Attagene CIS-FACTORIAL HepG2 Assay for human Nuclear Factor I (NFI) (AID 2282989; active means hit-call score of the fitted dose curve at least 0.9, where 1 is the maximum; inactive means score below 0.9); conditions: HepG2 cis-regulatory reporter, NFI response element transcription; actives raise or lower the signal
Method in brief: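 Cells: human liver HepG2, transiently transfected with promoter-regulated reporter transcription units. Exposure 24 h. Detection: fluorescent RT-PCR products separated by capillary electrophoresis, normalised to DMSO negative control.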

[9] = target: Transcriptional activator Myb (Homo sapiens) (UniProt P10242); assay: ATG_Myb_CIS: Attagene CIS-FACTORIAL HepG2 Assay for human Myeloblastosis (Myb) Proto-Oncogene Transcription Factor (AID 2282986; active means hit-call score of the fitted dose curve at least 0.9, where 1 is the maximum; inactive means score below 0.9); conditions: HepG2 Attagene CIS-FACTORIAL Myb reporter transcription; actives raise or lower the signal
Method in brief: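 Endogenous transcription factor activity at a Myb-responsive cis element is reported in human liver HepG2 cells after 24 h chemical treatment. Reporter mRNA is detected by RT-PCR and capillary electrophoresis fluorescence, with DMSO as baseline.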

Measured: AC50

Sequence of Nuclear receptor subfamily 4 group A member 2 (Homo sapiens) (P43354 whole entry, looked up): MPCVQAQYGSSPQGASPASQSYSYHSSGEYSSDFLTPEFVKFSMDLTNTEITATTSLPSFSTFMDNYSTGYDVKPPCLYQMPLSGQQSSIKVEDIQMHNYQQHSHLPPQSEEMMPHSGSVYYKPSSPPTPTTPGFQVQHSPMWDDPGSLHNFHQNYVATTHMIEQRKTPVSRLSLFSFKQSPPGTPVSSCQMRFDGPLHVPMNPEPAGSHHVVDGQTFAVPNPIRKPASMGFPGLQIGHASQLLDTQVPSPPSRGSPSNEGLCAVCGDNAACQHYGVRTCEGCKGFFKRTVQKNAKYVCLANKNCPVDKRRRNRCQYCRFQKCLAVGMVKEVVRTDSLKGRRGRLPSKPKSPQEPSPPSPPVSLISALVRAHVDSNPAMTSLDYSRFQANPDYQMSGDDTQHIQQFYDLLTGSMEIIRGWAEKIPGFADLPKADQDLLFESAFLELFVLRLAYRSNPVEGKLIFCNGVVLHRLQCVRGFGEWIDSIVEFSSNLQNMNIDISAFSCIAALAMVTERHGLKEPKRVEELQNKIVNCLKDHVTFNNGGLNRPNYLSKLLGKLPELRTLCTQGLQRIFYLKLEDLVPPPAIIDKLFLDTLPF
Sequence of Transcriptional activator Myb (Homo sapiens) (P10242 whole entry, looked up): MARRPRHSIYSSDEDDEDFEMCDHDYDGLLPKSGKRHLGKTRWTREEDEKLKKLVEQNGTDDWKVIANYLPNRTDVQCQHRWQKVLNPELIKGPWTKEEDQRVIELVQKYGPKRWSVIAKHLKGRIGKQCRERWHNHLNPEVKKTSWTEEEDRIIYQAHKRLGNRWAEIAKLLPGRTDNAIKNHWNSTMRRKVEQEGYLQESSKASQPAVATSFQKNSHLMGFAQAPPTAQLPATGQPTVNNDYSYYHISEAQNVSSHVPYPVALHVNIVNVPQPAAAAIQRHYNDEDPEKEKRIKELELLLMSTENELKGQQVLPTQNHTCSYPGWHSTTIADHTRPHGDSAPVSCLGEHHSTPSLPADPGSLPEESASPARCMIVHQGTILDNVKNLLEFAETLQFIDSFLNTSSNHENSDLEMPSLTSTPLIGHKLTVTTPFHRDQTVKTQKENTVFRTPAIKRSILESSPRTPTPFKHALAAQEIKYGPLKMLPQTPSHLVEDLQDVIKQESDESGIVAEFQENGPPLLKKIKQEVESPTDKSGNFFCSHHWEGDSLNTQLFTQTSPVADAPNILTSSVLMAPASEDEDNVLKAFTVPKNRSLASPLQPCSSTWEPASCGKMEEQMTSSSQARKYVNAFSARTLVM
Sequence of Oxysterols receptor LXR-beta (Homo sapiens) (P55055 whole entry, looked up, the tested form may be a part): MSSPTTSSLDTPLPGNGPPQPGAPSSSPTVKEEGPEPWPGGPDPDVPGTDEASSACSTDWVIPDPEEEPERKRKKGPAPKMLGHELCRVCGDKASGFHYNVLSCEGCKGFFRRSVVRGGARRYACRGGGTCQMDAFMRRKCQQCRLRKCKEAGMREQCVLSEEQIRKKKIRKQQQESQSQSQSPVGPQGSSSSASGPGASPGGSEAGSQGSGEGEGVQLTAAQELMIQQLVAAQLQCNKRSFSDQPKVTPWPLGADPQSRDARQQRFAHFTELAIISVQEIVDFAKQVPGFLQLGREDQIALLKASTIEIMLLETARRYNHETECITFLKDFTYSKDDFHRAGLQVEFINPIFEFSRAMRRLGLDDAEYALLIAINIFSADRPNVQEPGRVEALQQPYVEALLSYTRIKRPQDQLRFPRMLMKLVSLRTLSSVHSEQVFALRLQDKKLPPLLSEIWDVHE
Sequence of Nuclear respiratory factor 1 (Homo sapiens) (Q16656 whole entry, looked up): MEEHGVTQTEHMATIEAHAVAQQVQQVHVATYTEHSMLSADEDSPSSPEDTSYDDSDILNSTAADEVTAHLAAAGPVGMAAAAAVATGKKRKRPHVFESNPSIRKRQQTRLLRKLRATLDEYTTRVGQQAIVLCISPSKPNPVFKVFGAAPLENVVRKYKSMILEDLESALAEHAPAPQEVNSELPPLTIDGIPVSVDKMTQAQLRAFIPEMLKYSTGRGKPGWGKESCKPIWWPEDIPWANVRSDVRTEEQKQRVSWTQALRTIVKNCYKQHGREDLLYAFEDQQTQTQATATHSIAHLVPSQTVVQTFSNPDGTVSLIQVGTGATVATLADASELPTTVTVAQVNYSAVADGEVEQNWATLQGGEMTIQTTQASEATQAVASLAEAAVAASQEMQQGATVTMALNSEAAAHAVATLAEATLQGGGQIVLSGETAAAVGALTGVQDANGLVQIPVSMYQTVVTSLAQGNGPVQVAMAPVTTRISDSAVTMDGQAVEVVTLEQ
Sequence of Oxysterols receptor LXR-alpha (Homo sapiens) (Q13133 whole entry, looked up, the tested form may be a part): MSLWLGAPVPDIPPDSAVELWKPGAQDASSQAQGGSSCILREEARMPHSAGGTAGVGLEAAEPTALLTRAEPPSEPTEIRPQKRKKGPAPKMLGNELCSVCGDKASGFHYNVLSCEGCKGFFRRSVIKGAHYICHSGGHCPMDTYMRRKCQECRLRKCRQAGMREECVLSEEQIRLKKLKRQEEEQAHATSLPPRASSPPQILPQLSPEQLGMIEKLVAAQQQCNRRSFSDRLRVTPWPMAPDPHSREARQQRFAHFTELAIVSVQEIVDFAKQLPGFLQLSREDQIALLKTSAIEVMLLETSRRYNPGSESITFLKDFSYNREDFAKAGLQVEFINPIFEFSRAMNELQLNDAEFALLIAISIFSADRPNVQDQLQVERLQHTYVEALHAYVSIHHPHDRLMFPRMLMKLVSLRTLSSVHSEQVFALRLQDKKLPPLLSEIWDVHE
Sequence of Hepatocyte nuclear factor 4-alpha (Homo sapiens) (P41235 whole entry, looked up, the tested form may be a part): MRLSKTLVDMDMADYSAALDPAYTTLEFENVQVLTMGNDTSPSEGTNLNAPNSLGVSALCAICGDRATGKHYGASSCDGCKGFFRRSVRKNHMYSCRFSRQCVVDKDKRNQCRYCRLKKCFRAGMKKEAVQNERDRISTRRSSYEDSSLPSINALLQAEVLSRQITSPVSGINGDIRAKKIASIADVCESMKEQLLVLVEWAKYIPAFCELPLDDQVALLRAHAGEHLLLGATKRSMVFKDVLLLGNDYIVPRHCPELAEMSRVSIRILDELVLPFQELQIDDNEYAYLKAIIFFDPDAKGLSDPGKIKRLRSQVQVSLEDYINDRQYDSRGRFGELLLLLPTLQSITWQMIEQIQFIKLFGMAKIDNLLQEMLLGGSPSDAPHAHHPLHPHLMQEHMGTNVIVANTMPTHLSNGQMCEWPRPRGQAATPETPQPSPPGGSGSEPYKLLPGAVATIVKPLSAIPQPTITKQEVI

S=C(S)NCCNC(=S)S.[Mn+2].[S-]C([S-])=NCCN=C([S-])[S-].[Zn+2]
not listed: [9]
inactive: all other assays above

N#CSCSc1nc2ccccc2s1
inactive: [1] | [2] | [3] | [4] | [5] | [6] | [9] | [7]
active: [3] 24.1 µM | [6] 11.6 µM | [7] 16.7 µM | [8] 15.4 µM and 358 nM

N[C@@H](Cc1cc(I)c(Oc2ccc(O)c(I)c2)c(I)c1)C(=O)O
inactive: [1] | [2] | [3] | [4] | [5] | [6] | [7] | [8]
active: [6] 25.8 µM

CCNc1nc(N)nc(Cl)n1
not listed: [3] | [6] | [9]
inactive: all other assays above

CC(=O)[C@H]1CC[C@H]2[C@@H]3CCC4=CC(=O)CC[C@]4(C)[C@H]3CC[C@]12C
inactive: [1] | [2] | [4] | [5] | [6] | [7] | [8]
active: [5] 125 µM

COC(=O)c1ccccc1S(=O)(=O)NC(=O)Nc1nc(OC(F)F)cc(OC(F)F)n1
not listed: [1] | [4] | [9]
inactive: all other assays above

CCOC(=O)[C@H](C)Oc1ccc(Oc2nc3ccc(Cl)cc3o2)cc1
active: [2] 50 µM
inactive: [1] | [3] | [7] | [8]

CCN(Cc1c(F)cccc1Cl)c1c([N+](=O)[O-])cc(C(F)(F)F)cc1[N+](=O)[O-]
not listed: [1] | [4] | [9]
inactive: all other assays above

CCCCCOC(=O)COc1cc(N2C(=O)C3=C(CCCC3)C2=O)c(F)cc1Cl
not listed: [2] | [4]
inactive: all other assays above

CCOC(=O)COc1cc(-n2ncc(C(F)(F)F)c(C)c2=O)c(F)cc1Cl
inactive: [1] | [2] | [4] | [7] | [8]

C#CCOC(=O)[C@@H](C)Oc1ccc(Oc2ncc(Cl)cc2F)cc1
inactive: [1] | [4] | [7] | [8]
active: [2] 1.16 µM

COc1c(Cl)ccc(Cl)c1C(=O)O
active: [6] 59.2 µM
inactive: [1] | [2] | [9] | [7] | [8]

C[C@]12C[C@H](O)[C@H]3[C@@H](CCC4=CC(=O)CC[C@@]43C)[C@@H]1CC[C@@H]2C(=O)CO
not listed: [3] | [9]
inactive: all other assays above

COC(=O)c1ccccc1C(=O)O
not listed: [3] | [5] | [9]
inactive: all other assays above

CCCCOCCOCCOCc1cc2c(cc1CCC)OCO2
not listed: [1] | [2] | [9]
inactive: all other assays above

CCCCCCC(C)OC(=O)COc1nc(F)c(Cl)c(N)c1Cl (stereo not given)
not listed: [1] | [2] | [5]
inactive: all other assays above

O=C(Nc1ccc([N+](=O)[O-])cc1Cl)c1cc(Cl)ccc1O
inactive: [1] | [2] | [3] | [7] | [8]

COC(=O)c1cccc(C)c1S(=O)(=O)NC(=O)Nc1nc(OCC(F)(F)F)nc(N(C)C)n1
not listed: [3] | [4]
inactive: all other assays above

CCC(C)OC(=O)N1CCCCC1CCO (stereo not given)
not listed: [4] | [5] | [9]
inactive: all other assays above

CCC(O)=C1C(=O)CC(C(=O)O)CC1=O (stereo not given)
not listed: [3] | [9]
inactive: all other assays above

C#C[C@]1(O)CC[C@H]2[C@@H]3CCC4=CC(=O)CC[C@@H]4[C@H]3CC[C@@]21CC
not listed: [3] | [9]
inactive: all other assays above

Oc1ccc(C(c2ccc(O)cc2)C(Cl)(Cl)Cl)cc1
not listed: [3] | [6] | [9]
inactive: all other assays above

COC(=O)CSc1cc(N=c2sc(=O)n3n2CCCC3)c(F)cc1Cl
inactive: [1] | [2] | [4] | [7] | [8]

CSC(=O)c1cccc2nnsc12
not listed: [1] | [3] | [9]
inactive: all other assays above

CCCCC(CC)COC(=O)c1ccccc1C(=O)O (stereo not given)
not listed: [3] | [6] | [9]
inactive: all other assays above

CCCOC(=O)NCCCN(C)C
inactive: [1] | [2] | [6] | [7] | [8]

C=CCOC(Cn1ccnc1)c1ccc(Cl)cc1Cl (stereo not given)
not listed: [1] | [9]
inactive: all other assays above

O=C(c1ccccc1)C1CCCCC1
not listed: [3]
inactive: all other assays above

COC(=O)c1ccc(I)cc1S(=O)(=O)NC(=O)Nc1nc(C)nc(OC)n1
inactive: [2] | [3] | [4] | [7] | [8]

CCOC(=O)C(C)Oc1ccc(Oc2cnc3cc(Cl)ccc3n2)cc1 (stereo not given)
not listed: [3] | [4] | [5]
inactive: all other assays above

CCSC(=O)N(CC(C)C)CC(C)C
not listed: [1] | [3]
inactive: all other assays above

CCOC(=O)NCCOc1ccc(Oc2ccccc2)cc1
not listed: [3] | [5] | [9]
inactive: all other assays above
